Shown are actives, neighbours in structure and some others; about 2.9% of the full set was active somewhere.
DRD3 antagonist – blocks the human D3 dopamine receptor | P35462 | D3R cells, DiscoveRx beta-arrestin luminescence, antagonist mode; stronger effect = lower value | hit rate 2.5% among 360,000 | max response, negative = inhibition, % | AID 652054; in the data active = max response below about -50%; also: % is scaled to controls: 0 for no effect and ±100 for the full control effect
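Cells plated overnight at 1500 cells/well, then exposed to library compounds with dopamine controls for 90 minutes at 37 degrees C. DiscoveRx reagent added for 30–60 minutes at room temperature; luminescence read, quantitative HTS format.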
D3 ag – D3 dopamine receptor (human) agonism; max activation, %; AID 652048; D3R DiscoveRx beta-arrestin cells, luminescence, 90 min; hit rate 0.58% among 410,000; P35462; in the data active = max activation above about 30%; also: 0% is about no effect
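Cells at 1500/well, incubated overnight, then treated with pinned compounds (dopamine as control) for 90 min at 37 degrees C. DiscoveRx reagent added for 30 - 60 minutes at room temperature; luminescence read.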
a7 integrin act – integrin-mediated muscular dystrophy alleviation activation. alpha7betagal myoblasts, beta-gal FDG fluorescence, 48 h. Potency, µM (titrated, usually from 38.3 µM), for inactives: at the top dose activation, usual class: activators. hit rate 0.064% among 350,000; active = well fitted activation curve with a large enough effect;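 also: potency is read from the fitted curve at half-maximal effect; 100% = response of the positive control SU9516; nearly all actives have a fitted effect of over 60% in size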
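alpha7betagal+/- myoblasts (passage 13, 250/well) treated 48 h at 37C with compounds at 1:260 dilution of DMSO stock. Lysed, then beta-galactosidase activity read as FDG fluorescence (ex 480/em 540) after 30 min, with pre-read for autofluorescence.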
Numbers without * were called inactive; . = not tested or not shown; ! = a repeat was not active; [ ] = another dose, or the depositor's remark.

SMILES	DRD3 antagonist	D3 ag	a7 integrin act
CCCCc1cc(=O)oc2cc(C)cc(OCC(=O)NCC3CCC(C(=O)O)CC3)c12 (stereo unspecified)	-3.2	-1.8	-29.4%
COc1ccccc1OCC(O)CO (stereo unspecified)	4.8	82.9*!	.
O=C1C2C3C=CC(C3)C2C(=O)N1/N=C/c1ccc(-c2ccccc2[N+](=O)[O-])o1 (stereo unspecified)	-12.2	-18.9	19.0%
CCC12CN(S(=O)(=O)c3ccc(C)cc3)CC(CC)(CN(S(=O)(=O)c3ccc(C)cc3)C1)C2=O	-15.9	-4.0	9.7%[7.66 µM]
Cc1ccccc1CC(=O)NC1CCN(Cc2ccccc2)CC1	-27.1	-22.3	-13.2%
CCCOc1ccc(OCCCCNC(C)CC)cc1 (stereo unspecified)	-54.6*	1.5	4.5%
CCOc1ccc(OC(=O)c2sc3ncn(Cc4cccc(F)c4)c(=O)c3c2C)cc1	.	3.1	.
O=C(CN1CCN(S(=O)(=O)c2ccc(Cl)cc2)CC1)NC1CC1	12.6	1.0	10.5%
